Where “and” joins values, the source holds several entries; their conditions need not be identical. Identical values can stand only once. This is part of a sample that, as a whole, favours compounds with a hit. Of some 83,000 tested, about 20% had one in any assay.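 A percent growth of 40 corresponds to 60% growth inhibition; 0 means no net growth; -100 means all cells died. Active threshold: below 10.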 Calls of active or inactive are those of the source.

Among the test systems are BT-549 breast; MDA-MB-435 melanoma; SW-620 colon; MCF7 breast; HCC-2998 colon; KM12 colon; HCT-116 colon.
Holding throughout (experiment): NCI-60 one-dose screen, 48 h (100 = growth as untreated, 0 = no growth, -100 = all killed)
What all share (conditions): 10 µM unless noted

Turning to `OC(CSc1ccccc1)CN1CCN(c2cccc(Cl)c2)CC1` (stereo not drawn), the growth in the assay with BT-549 breast was 97.7% (inactive); in the assay on MDA-MB-435 melanoma, 114% (inactive) and 93.6% (inactive); in the assay on SW-620 colon it was 105% (inactive); in the assay on MCF7 breast, 102% (inactive) and 94% (inactive); in the assay with HCC-2998 colon, 106% (inactive) and 95% (inactive); in the assay with KM12 colon it was 109% (inactive) and 101% (inactive).
`CCCCCn1sc(=O)n(Cc2ccc(CNC(=O)C(C)c3ccc(CC(C)C)cc3)cc2)c1=O` (stereo not drawn): the growth is 99.1% (inactive) and -82.4% (active) with BT-549 breast; 98.1% (inactive) and -61.5% (active) with MDA-MB-435 melanoma; 93.2% (inactive) and -43.1% (active) with MCF7 breast; 103% (inactive) and -82.6% (active) in the assay with HCT-116 colon; 105% (inactive) and -64.3% (active) in the assay on HCC-2998 colon; 88.7% (inactive) and -14.3% (active) in the assay on KM12 colon.
In the case of `NC(=O)C1CC2C=CC1C2` (stereo not drawn), the growth with BT-549 breast was 93% (inactive) and 112% (inactive); in the assay with MDA-MB-435 melanoma it was 106% (inactive) and 100% (inactive); with MCF7 breast, 100% (inactive) and 102% (inactive); in the assay on HCT-116 colon, 92.5% (inactive) and 91.5% (inactive); with HCC-2998 colon, 76.5% (inactive) and 110% (inactive); with KM12 colon, 112% (inactive) and 105% (inactive).
For `N#CC(=S)Nc1ccc(F)cc1`, the growth with MCF7 breast was 13.1% [100 µM] (inactive) and -70.2% [100 µM] (active).
Take `Cc1ccc(OC2CC(n3cnc4ncnc(Cl)c43)OC2Oc2ccc(C)cc2)cc1` (stereo not drawn): the growth with MCF7 breast was 8.44% [100 µM] (active) and -95.4% [100 µM] (active).
Regarding `O=C(CCc1ccc(O)cc1)N/N=C/c1cc(Br)ccc1O`, the growth with BT-549 breast is 52.4% (inactive); in the assay on MDA-MB-435 melanoma, 55.8% (inactive); with SW-620 colon, 59.5% (inactive); in the assay on MCF7 breast, 38.9% (inactive); in the assay with HCC-2998 colon it was 50.1% (inactive); in the assay with KM12 colon, 28.1% (inactive).
`CCOc1cc2c(cc1O)/C(=N/NS(=O)(=O)c1ccc(C)cc1)C[C@@H]1[C@@H]2CC[C@]2(C)[C@@H](O)CC[C@@H]12`: in the assay with MCF7 breast, the growth was -3.96% [100 µM] (active).
As for `Cc1ccc(S(=O)(=O)Nc2ccc3cc([N+](=O)[O-])ccc3c2[N+](=O)[O-])cc1`, the growth is 92.3% (inactive) and 95.5% (inactive) in the assay with BT-549 breast; 63.3% (inactive) and 91.7% (inactive) in the assay on MDA-MB-435 melanoma; 91.9% (inactive) and 93.4% (inactive) in the assay with SW-620 colon; 89.7% (inactive) and 97.2% (inactive) in the assay with MCF7 breast; 73.9% (inactive) and 95.8% (inactive) in the assay on HCC-2998 colon; 73.5% (inactive) and 91.6% (inactive) with KM12 colon.
Regarding `N#C/C=C1\C=CC(O)C(O)C1OC1OC(CO)C(O)C(O)C1O` (stereo not drawn), the growth in the assay with MCF7 breast was 92.7% [100 µM] (inactive) and 74.4% [100 µM] (inactive).
Same read-out and setting: in the case of `CC(C)(C)c1cc(C2COC(=O)COCCOCC(=O)OCCOCCO2)cc(C(C)(C)C)c1O` (stereo not drawn) it was 70.6% [100 µM] (inactive) and 74.1% [100 µM] (inactive).
As for `C1CCCCNCCC1`, the growth in the assay on BT-549 breast was 114% (inactive); in the assay with MDA-MB-435 melanoma it was 94.6% (inactive); with MCF7 breast, 101% (inactive); in the assay on HCT-116 colon it was 107% (inactive); in the assay with HCC-2998 colon, 112% (inactive); in the assay on KM12 colon it was 115% (inactive).
Take `CCOC(=O)Nc1ccc2c(c1)/C(=N\NC(N)=S)c1ccccc1-2`: the growth was 41.6% (inactive) and 82.6% (inactive) in the assay with BT-549 breast; 57.3% (inactive) and 59.9% (inactive) with MDA-MB-435 melanoma; 80.7% (inactive) and 81.2% (inactive) in the assay on SW-620 colon; 63% (inactive) and 70.6% (inactive) in the assay with MCF7 breast; 60.9% (inactive) and 68.9% (inactive) with HCC-2998 colon; 40.4% (inactive) and 54.2% (inactive) in the assay with KM12 colon.
In the case of `C[N+](C)(CCNC(=O)c1cccc2cc3ccccc3nc12)Cc1ccc([N+](=O)[O-])s1`, the growth in the assay on MCF7 breast is 37.1% [25 µM] (inactive) and 55.9% [25 µM] (inactive).
Same read-out and setting: in the case of `CCOC(=O)C(=O)C(CCC(=O)c1ccc2ccccc2c1O)C(=O)OCC` (stereo not drawn) it was 69.9% [100 µM] (inactive) and 81.3% [100 µM] (inactive).
For `CCN(CC)CCCC(C)Nc1cnc(C(=O)Nc2cc(F)cc3cccnc23)cn1` (stereo not drawn), the growth in the assay with BT-549 breast is 77.4% (inactive) and -40.1% (active); with MDA-MB-435 melanoma, 25.5% (inactive) and 3.24% (active); with SW-620 colon it was 24.3% (inactive) and -78.8% (active); with MCF7 breast, 2.31% (active) and -37.5% (active); in the assay on HCT-116 colon, 9.52% (active) and -66.7% (active); with KM12 colon it was 75.3% (inactive) and -92.3% (active).
In the case of `COc1cc2c(c(OC)c1OC)-c1ccc(OC)c(=O)cc1[C@@H](NC(C)=O)CC2`, the growth with BT-549 breast was 4.27% (active) and -10% (active) and -7.06% (active); in the assay on MDA-MB-435 melanoma, -49.9% (active) and -0.781% (active) and -50.8% (active); with SW-620 colon, 23.7% (inactive) and 18.3% (inactive) and 26.4% (inactive); with MCF7 breast, 15.1% (inactive) and 15.6% (inactive) and 11.7% (inactive); in the assay with HCT-116 colon, 1.53% (active) and 0.462% (active) and 0.179% (active); in the assay on KM12 colon, -6.61% (active) and 2.96% (active) and -29.9% (active).
On to `COC(=O)c1ccc(NC(=O)O/N=C(\Cl)C(C)C)cc1`, for which the growth in the assay on MCF7 breast was -87.1% [100 µM] (active) and -100% [100 µM] (active).
Consider `OCc1ccccc1OC1OC(CO)C(O)C(O)C1O` (stereo not drawn), for which, in the assay with MCF7 breast, the growth is 120% [100 µM] (inactive) and 82.9% [100 µM] (inactive).
Consider `O=C=NC(c1ccccc1)(c1ccccc1)c1ccccc1`, for which the growth was 103% (inactive) with BT-549 breast; 108% (inactive) in the assay with MDA-MB-435 melanoma; 102% (inactive) with MCF7 breast; 93.5% (inactive) in the assay on HCT-116 colon; 111% (inactive) in the assay with HCC-2998 colon; 103% (inactive) with KM12 colon.
`C#CCN(C)Cc1ccccc1`: the growth is 94.6% (inactive) and 141% (inactive) in the assay on BT-549 breast; 107% (inactive) and 98.3% (inactive) in the assay with MDA-MB-435 melanoma; 118% (inactive) and 95.9% (inactive) in the assay with MCF7 breast; 99.6% (inactive) and 86.9% (inactive) in the assay on HCT-116 colon; 103% (inactive) and 97.7% (inactive) in the assay with HCC-2998 colon; 109% (inactive) and 102% (inactive) with KM12 colon.
Turning to `O=C(Nc1ccc(Cl)cc1)c1cc2ccccc2cc1O`, the growth in the assay on BT-549 breast is 23.3% (inactive); with MDA-MB-435 melanoma it was 39.2% (inactive) and 25.9% (inactive); in the assay on SW-620 colon, 13.3% (inactive) and 5.94% (active); in the assay on MCF7 breast it was 12% (inactive) and -0.605% (active); with HCT-116 colon, 18.9% (inactive) and -44.3% (active); with KM12 colon, 8.59% (active) and 2.94% (active).
Regarding `Fc1ccc(Nc2nc(Cl)c3[nH]cnc3n2)cc1Cl`, the growth in the assay with MCF7 breast was 53.5% [100 µM] (inactive) and 7.87% [100 µM] (active).
For `O=C(O)c1cc(C(=O)O)cc([N+](=O)[O-])c1`, the growth in the assay on BT-549 breast was 102% (inactive); with MDA-MB-435 melanoma it was 99% (inactive); with MCF7 breast it was 104% (inactive); in the assay on HCT-116 colon it was 101% (inactive); with HCC-2998 colon, 110% (inactive); in the assay with KM12 colon, 109% (inactive).
Consider `CC1CC2(OC2C)C(=O)OC2CCN(C)C/C=C(/COC(=O)C1(C)O)C2=O` (stereo not drawn), for which the growth in the assay with MCF7 breast is 91.6% [100 µM] (inactive) and 82.5% [100 µM] (inactive).
Consider `COc1ccc(-c2coc3c4c(ccc3c2=O)OCO4)cc1OC`, for which, in the assay with MCF7 breast, the growth is 53.7% [100 µM] (inactive) and 32.9% [100 µM] (inactive).
On the same count and under the same terms, in the case of `Clc1c(Cl)c(Cl)c2nn(C3CCCO3)nc2c1Cl` (stereo not drawn) it was 15.9% [100 µM] (inactive) and -100% [100 µM] (active); in that of `COC(=O)C1CCC(=O)N1CN(C(C)=O)c1cccc(O)c1` (stereo not drawn), 90.1% [100 µM] (inactive) and 83.5% [100 µM] (inactive); in that of `COC(=O)C(=O)C(C(=O)C(=O)Nc1ccccc1OC)c1nc2ccc([N+](=O)[O-])cc2[nH]c1=O` (stereo not drawn), 43% [100 µM] (inactive) and 41.8% [100 µM] (inactive).
For `CC(CN=Cc1ccccc1O)N=Cc1ccccc1O` (stereo not drawn), the growth in the assay on BT-549 breast is 67.1% (inactive) and 118% (inactive); in the assay on MDA-MB-435 melanoma it was 94% (inactive) and 122% (inactive); in the assay on SW-620 colon, 110% (inactive) and 96.8% (inactive); in the assay on MCF7 breast, 94.9% (inactive) and 95.8% (inactive); in the assay on HCT-116 colon it was 104% (inactive) and 102% (inactive); in the assay on KM12 colon, 102% (inactive) and 113% (inactive).
For the compound `CCCCCCCCCCCCOc1ccccc1C=O`, the growth is 98.3% (inactive) in the assay on MDA-MB-435 melanoma; 101% (inactive) in the assay with SW-620 colon; 81.7% (inactive) with MCF7 breast; 103% (inactive) in the assay on HCT-116 colon; 102% (inactive) in the assay on KM12 colon.
Regarding `CO/N=C/C=C\C(=O)N/C=C/C[C@H]1/C=C/[C@H](O)/C=C\C=C\c2cccc(O)c2C(=O)O1`, the growth with BT-549 breast was 31.6% (inactive) and 46.9% (inactive); in the assay with MDA-MB-435 melanoma, 6.42% (active) and -15.8% (active); with MCF7 breast, 35.6% (inactive) and 26.1% (inactive); in the assay on HCT-116 colon, 21.3% (inactive) and 14.9% (inactive); in the assay on HCC-2998 colon, 59.3% (inactive) and 29.1% (inactive); in the assay with KM12 colon, 34.3% (inactive) and 20.8% (inactive).
`COc1cc2oc3c(c(=O)c2c(O)c1/C=C/C(C)C)CCC(C)(C)Oc1cc(O)ccc1-3`: the growth in the assay with MCF7 breast is -61% [100 µM] (active) and -100% [100 µM] (active).
For the compound `O=C1CCN(Cc2ccccc2)C(=S)N1`, the growth in the assay with BT-549 breast was 101% (inactive) and 117% (inactive); in the assay on MDA-MB-435 melanoma, 108% (inactive) and 105% (inactive); in the assay with MCF7 breast it was 119% (inactive) and 86% (inactive); in the assay on HCT-116 colon, 103% (inactive) and 106% (inactive); in the assay on HCC-2998 colon, 98.8% (inactive) and 99.9% (inactive); in the assay on KM12 colon, 104% (inactive) and 105% (inactive).
With `CC1CC(C(=O)OC2OC(COC3OC(CO)C(OC4OC(C)C(O)C(O)C4O)C(O)C3O)C(O)C(O)C2O)C2CCC3(C)C(=CCC4(C)C3CCC3C(C)(CO)C(O)C(O)CC34C)C2C1C` (stereo not drawn), the growth in the assay with MCF7 breast is -87.6% [100 µM] (active) and -100% [100 µM] (active).

The values above are taken from PubChem BioAssay (NCI).
